Test results from PubChem BioAssay (Tox21).
Results filed as inconclusive are left out. Calls of active or inactive are those of the source. Unless noted, calls follow the shape of the dose curve; as a rule, active = well fitted curve in the direction sought with a large enough effect in the repeat runs; inconclusive = weak or mixed curves; inactive = no such curve, though single readings can be large; an effect the other way counts as inactive or inconclusive.

Key:
[1] = biological target: Estrogen receptor beta (Homo sapiens) (UniProt Q92731); assay: qHTS assay to identify small molecule agonists of the estrogen receptor beta (ER-beta) signaling pathway (AID 1259377; active = well fitted activation curve with a large enough effect in the signal ratio in the repeat runs, not every such curve was filed as active; the % refers to the signal ratio)
Summary of the method: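 Agonist mode cell assay in GripTite HEK293T cells expressing an ER-beta fusion that drives beta-lactamase from an Upstream Activator Sequence; 16 hr compound exposure at 37C, then 2 h LiveBLAzer B/G FRET substrate at room temperature, fluorescence read-out.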

[2] = qHTS assay to identify small molecule agonists of the androgen receptor (AR) signaling pathway in the presence of an antagonist - cell viability counter screen (AID 1259379);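 also: MDA-kb2 human breast cancer cells carrying an MMTV luciferase reporter; series mostly up to about 92 µM; nearly all actives have a fitted effect of over 25% in size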
Summary of the method: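 In MDA-kb2 cells (human breast carcinoma, MMTV-luciferase), compounds at 15 concentrations plus 3.0uM nilutamide; 16 hr, 37C, 0% CO2; CellTiter-Fluor fluorescence read for viability.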

[3] = qHTS assay to identify small molecule agonists of the estrogen receptor beta (ER-beta) signaling pathway - cell viability counter screen (AID 1259380); also: nearly all actives have a fitted effect of over 30% in size
Summary of the method: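 Viability of ER-beta-UAS-bla HEK293T cells was determined by CellTiter-Glo luminescence following 16 hr treatment with test compounds at 37C.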

[4] = biological target: Androgen receptor (Homo sapiens) (UniProt P10275); assay: qHTS assay to identify small molecule agonists of the androgen receptor (AR) signaling pathway in the presence of an antagonist (AID 1259381; calls by dose curve; also: nearly all actives have a fitted effect of over 15% in size)
Summary of the method: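 Here, 15-concentration compound series were pin-transferred onto MDA-kb2 MMTV-luciferase cells already dosed with nilutamide (3.0uM final). After 16hr at 37C, ONE-Glo was added and luminescence read 30min later at room temperature.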

[5] = qHTS assay to identify small molecule antagonists of the estrogen receptor beta (ER-beta) signaling pathway - cell viability counter screen (AID 1259382); also: series mostly up to about 92 µM; nearly all actives have a fitted effect of over 55% in size
Summary of the method: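 Tox21 10K library tested in qHTS format on ER-beta-bla HEK293T cells stimulated with 1nM E2; 16 hr treatment at 37C. Same-well CellTiter-Glo luminescence served as the cell viability measure.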

[6] = biological target: Estrogen receptor (Homo sapiens) (UniProt P03372); assay: qHTS assay to identify small molecule agonists of the estrogen receptor alpha (ER-alpha) signaling pathway in the presence of an antagonist (AID 1259383; calls by dose curve; also: top concentration of the series differs between compounds; nearly all actives have a fitted effect of over 15% in size)
Summary of the method: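 In VM7Luc4E2 cells, 4,000 per well, compounds at 15 concentrations were co-incubated 22hr at 37C with 10.0nM final ICI-182,780. Luminescence from the stably transfected 4×ERE-luciferase reporter was recorded 30min after ONE-Glo addition.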

[7] = qHTS assay to identify small molecule agonists or antagonists of the thyroid stimulating hormone receptor (TSHR) signaling pathway - wild type cell line counter screen (AID 1259384; calls by dose curve)
Summary of the method: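 Wild-type Hek293 cells, 800/well, 18 h at 37C, then compound with Ro20-1724 for 30 min RT. cAMP by HTRF (cAMP-d2/anti-cAMP cryptate), 1 h RT, fluorescence read. 15 concentrations, triplicates.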

[8] = biological target: Thyrotropin receptor (Homo sapiens) (UniProt P16473); assay: qHTS assay to identify small molecule antagonists of the thyroid stimulating hormone receptor (TSHR) signaling pathway (AID 1259385; calls by dose curve; also: nearly all actives have a fitted effect of over 20% in size)
Summary of the method: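 TSHR-HEK293 cells (800/well) plated 18 h, then compounds with Ro20-1724 and TSH at 1.5 ng/mL final, 30 min at room temperature. cAMP quantified by HTRF (cAMP-d2/anti-cAMP-cryptate, 1 h); 15 concentrations in triplicate.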

[9] = qHTS assay to identify small molecule agonists of the estrogen receptor alpha (ER-alpha) signaling pathway in the presence of an antagonist - cell viability counter screen (AID 1259386);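 also: series mostly up to about 92 µM; cells exposed to compounds for 22 h at 37 °C before the viability read; nearly all actives have a fitted effect of over 30% in size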
Summary of the method: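 Fluorescent CellTiter-Fluor viability signal from VM7Luc4E2 cells, with the reagent added during the final hour of a 22hr compound exposure at 37C in the presence of 10.0nM ICI-182,780.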

[10] = biological target: Progesterone receptor (Homo sapiens) (UniProt P06401); assay: qHTS assay to identify small molecule agonists of the progesterone receptor (PR) signaling pathway (AID 1346784; calls by dose curve; also: nearly all actives have a fitted effect of over 30% in size)
Summary of the method: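 Cells (PR-UAS-bla HEK 293T, GripTite) were plated in assay medium containing 2% charcoal-stripped FBS and incubated 6 hr. Test compounds in DMSO were added for 16 hr at 37C. FRET substrate was then loaded for 2 hr at room temperature before fluorescence reading.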

[11] = biological target: Progesterone receptor (Homo sapiens) (UniProt P06401); assay: qHTS assay to identify small molecule antagonists of the progesterone receptor (PR) signaling pathway (AID 1346795; active = well fitted inhibition curve with a large enough effect in the signal ratio in the repeat runs, not every such curve was filed as active; the % refers to the signal ratio)
Summary of the method: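 Antagonist mode: compounds tested against 1 nM (final) promegestone stimulation in HEK293T cells expressing PR-UAS-bla reporter, 16 hr at 37C, 5% CO2; beta-lactamase activity detected via B/G FRET substrate after 2 hr at room temperature.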

[12] = qHTS assay to identify small molecule antagonists of the progesterone receptor (PR) signaling pathway - cell viability counter screen (AID 1346798); also: series mostly up to about 92 µM; nearly all actives have a fitted effect of over 50% in size
Summary of the method: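 Counter screen for cytotoxicity: viability of PR-UAS-bla HEK293T cells was measured with CellTiter-Glo luminescence following 16 hr compound exposure in the presence of R5020.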

[13] = qHTS assay to identify small molecule agonists of the progesterone receptor (PR) signaling pathway - cell viability counter screen (AID 1346799; calls by dose curve; also: nearly all actives have a fitted effect of over 45% in size)
Summary of the method: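 Cells (PR-UAS-bla HEK293T) are plated at 3,000/well in 2% charcoal-stripped FBS medium, rested 6 hr, dosed and incubated 16 hr at 37C. CellTiter-Glo is then added and luminescence measured after 30 min at room temperature.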

[14] = qHTS assay to identify small molecule antagonists of the TGF-beta/Smad signaling pathway - cell viability counter screen (AID 1346824); also: nearly all actives have a fitted effect of over 50% in size
Summary of the method: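 SBE-bla HEK 293T cells, incubated overnight, then compound plus 0.25 ng/mL TGF-beta1 (stock added) for 5 hr at 37 C. Viability was read in the same wells by CellTiter-Glo luminescence after 30 min at room temperature.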

[15] = qHTS assay to identify small molecule agonists of the TGF-beta/Smad signaling pathway - cell viability counter screen (AID 1346829); also: top concentration of the series differs between compounds; nearly all actives have a fitted effect of over 45% in size
Summary of the method: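 Compound-treated SBE-bla HEK 293T cells (5 hr, 37 C) were assessed for viability with CellTiter-Glo in parallel with the reporter read.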

[16] = biological target: Thyrotropin-releasing hormone receptor (Homo sapiens) (UniProt P34981); assay: qHTS assay to identify small molecule antagonists of the thyrotropin-releasing hormone receptor (TRHR) signaling pathway (AID 1346877; active = well fitted inhibition curve with a large enough effect in the repeat runs, not every such curve was filed as active; also: series mostly up to about 51 µM)
Summary of the method: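 In this cell-based calcium flux format, HEK293 cells expressing TRHR received test compound for 5 min before the agonist TRH (1 nM final). Dye loading lasted 2 h at 37 °C.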

[17] = biological target: Thyrotropin-releasing hormone receptor (Homo sapiens) (UniProt P34981); assay: qHTS assay to identify small molecule agonists of the thyrotropin-releasing hormone receptor (TRHR) signaling pathway (AID 1346891; calls by dose curve; also: series mostly up to about 58 µM)
Summary of the method: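 Cells: TRHR-Hek293, seeded and incubated 18 h. Dye loading: 2 h at 37 °C. Compound added from DMSO stock by pin tool. Read-out: kinetic calcium fluorescence over 3 min.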

[18] = Human pregnane X receptor (PXR) small molecule agonists, qHTS cell viability counter screen (AID 1346977); also: nearly all actives have a fitted effect of over 50% in size
Summary of the method: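 Cytotoxicity counter screen run in the same wells as the PXR luciferase assay, using PXR-Luc HepG2 cells in charcoal-stripped serum medium. Viability: CellTiter-Fluor fluorescence after 24hr compound treatment.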

[19] = biological target: Estrogen receptor beta (Homo sapiens) (UniProt Q92731); assay: qHTS assay to identify small molecule antagonists of the estrogen receptor beta (ER-beta) signaling pathway (AID 1259378; active = well fitted inhibition curve with a large enough effect in the signal ratio in the repeat runs, not every such curve was filed as active; the % refers to the signal ratio)
Summary of the method: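 ER-beta-UAS-bla HEK293T cells in 2% charcoal-stripped FBS medium treated with compound plus 1nM final 17-beta-estradiol for 16 hr at 37C. Beta-lactamase reporter read by FRET substrate fluorescence after 2 hours at room temperature.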

[20] = qHTS assay to identify small molecule agonists of the TGF-beta/Smad signaling pathway (AID 1346859; active = well fitted activation curve with a large enough effect in the signal ratio in the repeat runs, not every such curve was filed as active; the % refers to the signal ratio; also: series mostly up to about 77 µM)
Summary of the method: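 Reporter line: HEK 293T with stably integrated SBE-controlled beta-lactamase. Compound exposure lasts 5 hr at 37 C and 5% CO2; substrate loading follows for 2 hr at room temperature, with emission read at 460 and 530 nm.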

Measured: Potency

Sequence of Thyrotropin-releasing hormone receptor (Homo sapiens) (P34981 whole entry, looked up): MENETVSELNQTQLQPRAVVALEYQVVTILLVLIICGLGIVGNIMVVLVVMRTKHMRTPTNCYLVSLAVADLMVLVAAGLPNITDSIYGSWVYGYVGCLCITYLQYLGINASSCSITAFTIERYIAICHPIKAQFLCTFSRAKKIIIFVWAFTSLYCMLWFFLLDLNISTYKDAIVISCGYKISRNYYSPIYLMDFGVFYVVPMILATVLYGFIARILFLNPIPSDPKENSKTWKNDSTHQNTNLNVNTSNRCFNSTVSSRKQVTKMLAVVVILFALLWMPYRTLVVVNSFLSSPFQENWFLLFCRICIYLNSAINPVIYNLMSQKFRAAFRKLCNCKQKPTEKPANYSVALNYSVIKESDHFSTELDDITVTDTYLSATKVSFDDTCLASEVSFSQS
Sequence of Estrogen receptor (Homo sapiens) (P03372 whole entry, looked up): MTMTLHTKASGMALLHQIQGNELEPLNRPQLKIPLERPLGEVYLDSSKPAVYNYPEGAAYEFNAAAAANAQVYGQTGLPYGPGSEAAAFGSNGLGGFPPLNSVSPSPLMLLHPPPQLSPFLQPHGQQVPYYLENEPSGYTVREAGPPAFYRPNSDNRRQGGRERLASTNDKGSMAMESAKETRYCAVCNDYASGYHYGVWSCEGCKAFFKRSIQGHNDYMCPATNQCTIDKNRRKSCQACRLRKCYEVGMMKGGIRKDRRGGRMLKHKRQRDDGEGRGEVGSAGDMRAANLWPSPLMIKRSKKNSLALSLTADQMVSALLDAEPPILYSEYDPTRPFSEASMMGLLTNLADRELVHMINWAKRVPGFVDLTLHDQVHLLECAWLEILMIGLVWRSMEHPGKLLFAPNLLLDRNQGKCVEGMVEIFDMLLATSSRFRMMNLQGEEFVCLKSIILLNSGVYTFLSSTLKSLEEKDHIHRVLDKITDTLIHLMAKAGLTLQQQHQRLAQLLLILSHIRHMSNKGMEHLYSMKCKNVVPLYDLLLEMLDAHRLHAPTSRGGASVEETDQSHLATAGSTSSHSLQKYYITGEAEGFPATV
Sequence of Estrogen receptor beta (Homo sapiens) (Q92731 whole entry, looked up, the tested form may be a part): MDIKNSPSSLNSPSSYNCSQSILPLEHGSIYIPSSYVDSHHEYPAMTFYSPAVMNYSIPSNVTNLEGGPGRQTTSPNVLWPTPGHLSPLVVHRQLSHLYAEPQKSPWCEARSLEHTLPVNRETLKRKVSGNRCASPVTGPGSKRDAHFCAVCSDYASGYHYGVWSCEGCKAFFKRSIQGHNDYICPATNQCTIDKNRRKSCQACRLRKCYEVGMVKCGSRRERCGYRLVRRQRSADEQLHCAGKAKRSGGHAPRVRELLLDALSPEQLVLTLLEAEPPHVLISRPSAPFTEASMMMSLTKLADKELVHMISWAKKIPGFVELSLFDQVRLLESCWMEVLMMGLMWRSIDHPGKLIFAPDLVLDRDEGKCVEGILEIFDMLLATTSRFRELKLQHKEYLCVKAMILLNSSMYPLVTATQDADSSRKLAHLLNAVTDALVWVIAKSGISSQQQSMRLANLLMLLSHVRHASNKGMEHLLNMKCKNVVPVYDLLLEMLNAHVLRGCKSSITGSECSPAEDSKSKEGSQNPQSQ
Sequence of Progesterone receptor (Homo sapiens) (P06401 whole entry, looked up): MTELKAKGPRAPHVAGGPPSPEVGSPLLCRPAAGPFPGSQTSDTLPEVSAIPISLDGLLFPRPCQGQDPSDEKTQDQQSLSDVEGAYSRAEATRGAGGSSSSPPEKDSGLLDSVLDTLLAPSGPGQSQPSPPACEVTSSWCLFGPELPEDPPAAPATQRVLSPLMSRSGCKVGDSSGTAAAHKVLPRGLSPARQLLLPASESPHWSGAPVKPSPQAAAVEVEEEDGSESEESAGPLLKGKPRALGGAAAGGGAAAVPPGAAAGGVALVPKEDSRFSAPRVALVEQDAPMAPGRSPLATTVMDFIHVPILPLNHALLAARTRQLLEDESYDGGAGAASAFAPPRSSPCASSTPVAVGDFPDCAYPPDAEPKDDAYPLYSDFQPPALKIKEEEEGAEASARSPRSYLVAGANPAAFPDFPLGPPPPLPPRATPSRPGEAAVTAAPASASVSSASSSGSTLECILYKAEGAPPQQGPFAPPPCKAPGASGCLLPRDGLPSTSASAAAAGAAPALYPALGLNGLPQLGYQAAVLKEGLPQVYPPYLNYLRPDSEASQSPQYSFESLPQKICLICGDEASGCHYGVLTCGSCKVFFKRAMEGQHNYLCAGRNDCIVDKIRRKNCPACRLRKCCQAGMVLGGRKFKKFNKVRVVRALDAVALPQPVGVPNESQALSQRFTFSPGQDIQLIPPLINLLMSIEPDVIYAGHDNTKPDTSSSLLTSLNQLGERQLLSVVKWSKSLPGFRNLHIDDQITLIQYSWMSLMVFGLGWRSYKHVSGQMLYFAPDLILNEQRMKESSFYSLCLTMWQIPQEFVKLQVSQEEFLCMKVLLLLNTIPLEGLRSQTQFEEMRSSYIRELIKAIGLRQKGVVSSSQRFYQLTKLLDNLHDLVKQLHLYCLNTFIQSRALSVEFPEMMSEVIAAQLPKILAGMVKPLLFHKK
Sequence of Thyrotropin receptor (Homo sapiens) (P16473 whole entry, looked up): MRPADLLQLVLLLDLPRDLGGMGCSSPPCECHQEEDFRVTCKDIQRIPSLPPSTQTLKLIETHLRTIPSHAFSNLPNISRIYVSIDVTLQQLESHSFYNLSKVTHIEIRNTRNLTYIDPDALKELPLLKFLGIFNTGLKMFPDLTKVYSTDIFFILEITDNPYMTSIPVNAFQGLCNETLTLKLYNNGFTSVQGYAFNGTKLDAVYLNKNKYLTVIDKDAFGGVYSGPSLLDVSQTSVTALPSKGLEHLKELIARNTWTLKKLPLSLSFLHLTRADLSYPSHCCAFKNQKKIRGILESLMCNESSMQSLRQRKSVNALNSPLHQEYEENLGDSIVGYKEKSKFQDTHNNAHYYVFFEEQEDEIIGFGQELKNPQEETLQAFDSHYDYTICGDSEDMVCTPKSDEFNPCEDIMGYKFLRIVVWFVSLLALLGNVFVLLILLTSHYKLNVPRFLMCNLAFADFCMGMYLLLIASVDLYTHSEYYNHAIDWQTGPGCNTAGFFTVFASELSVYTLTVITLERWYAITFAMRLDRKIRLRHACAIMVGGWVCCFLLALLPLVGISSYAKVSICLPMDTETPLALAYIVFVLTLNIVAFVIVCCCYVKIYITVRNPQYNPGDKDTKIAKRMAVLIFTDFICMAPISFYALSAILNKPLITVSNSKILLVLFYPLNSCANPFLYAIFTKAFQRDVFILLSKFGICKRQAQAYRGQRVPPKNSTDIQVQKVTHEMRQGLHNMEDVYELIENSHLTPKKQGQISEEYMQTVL
Sequence of Androgen receptor (Homo sapiens) (P10275 whole entry, looked up): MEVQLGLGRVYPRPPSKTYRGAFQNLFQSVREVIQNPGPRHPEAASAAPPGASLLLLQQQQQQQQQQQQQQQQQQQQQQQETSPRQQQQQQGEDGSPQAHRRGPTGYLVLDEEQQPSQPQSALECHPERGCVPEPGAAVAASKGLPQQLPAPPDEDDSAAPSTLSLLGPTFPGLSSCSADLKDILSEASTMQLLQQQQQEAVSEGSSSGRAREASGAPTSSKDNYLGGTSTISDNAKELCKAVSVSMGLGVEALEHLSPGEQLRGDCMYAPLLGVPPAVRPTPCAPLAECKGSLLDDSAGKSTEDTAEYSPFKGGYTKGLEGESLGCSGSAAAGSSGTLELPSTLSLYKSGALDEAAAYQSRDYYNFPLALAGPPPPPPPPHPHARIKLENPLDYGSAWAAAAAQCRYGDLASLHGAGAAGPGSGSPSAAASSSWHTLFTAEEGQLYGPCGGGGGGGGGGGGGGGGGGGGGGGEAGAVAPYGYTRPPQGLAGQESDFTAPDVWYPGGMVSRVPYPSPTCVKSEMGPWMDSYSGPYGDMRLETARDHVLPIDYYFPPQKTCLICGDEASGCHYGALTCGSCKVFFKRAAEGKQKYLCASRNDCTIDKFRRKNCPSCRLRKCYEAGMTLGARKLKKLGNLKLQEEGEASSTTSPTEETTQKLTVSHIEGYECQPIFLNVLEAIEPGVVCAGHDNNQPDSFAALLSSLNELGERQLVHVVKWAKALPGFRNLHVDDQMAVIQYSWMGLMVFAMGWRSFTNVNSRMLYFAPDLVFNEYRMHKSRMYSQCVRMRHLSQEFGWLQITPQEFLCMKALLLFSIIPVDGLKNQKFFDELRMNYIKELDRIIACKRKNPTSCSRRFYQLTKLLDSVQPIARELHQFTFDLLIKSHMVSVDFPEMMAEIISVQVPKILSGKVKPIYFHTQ

CCOC(=O)COc1cc(-n2ncc(C(F)(F)F)c(C)c2=O)c(F)cc1Cl
not listed: [19] | [20]
inactive: all other assays above

CNCCO
not listed: [3] | [4] | [6] | [7]
inactive: all other assays above

CCCC[N+](C)(CCCC)CCCC
not listed: [4] | [9] | [12] | [16] | [17] | [19]
inactive: all other assays above

C=COC(=O)C(C)(CC)CCC(C)C (centres undefined)
not listed: [3] | [4] | [6] | [7] | [8] | [9] | [11]
inactive: all other assays above

CC(C)(C)c1ccc(-c2ccc(C(C)(C)C)cc2)cc1
not listed: [7] | [11] | [19]
inactive: all other assays above

c1ccc(CCc2ccccc2)cc1
not listed: [4] | [6] | [19]
inactive: all other assays above

C=C(C)C(=O)OCCOCCOCCOCCOC(=O)C(=C)C
not listed: [4] | [6] | [11] | [19]
inactive: all other assays above

CCCCOCCOC(=O)CCCCCCCCC(=O)OCCOCCCC
not listed: [4] | [6] | [19]
inactive: all other assays above

[O-][n+]1cccc(CO)c1
not listed: [4] | [6] | [12] | [19]
inactive: all other assays above
